Source: PubChem BioAssay (NCI)
Compounds without any hit were thinned out: in the full panel of roughly 83,000, 20% have a hit.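 Activity criterion: percent growth below 10, measured after cells in 96-well plates were exposed to a single compound concentration for 48 hours.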 Calls of active or inactive are those of the source.

Key:
Assay in all cases: NCI-60 one-dose screen, 48 h (100 = growth as untreated, 0 = no growth, -100 = all killed)
Details in all cases: 10 µM unless noted
SK-MEL-2 melanoma = tested on: SK-MEL-2 melanoma
EKVX NSCLC = tested on: EKVX NSCLC
SN12C renal = tested on: SN12C renal
UO-31 renal = tested on: UO-31 renal
TK-10 renal = tested on: TK-10 renal
ACHN renal = tested on: ACHN renal
CAKI-1 renal = tested on: CAKI-1 renal
A498 renal = tested on: A498 renal
CCRF-CEM leukemia = tested on: CCRF-CEM leukemia
MOLT-4 leukemia = tested on: MOLT-4 leukemia
SR leukemia = tested on: SR leukemia
RPMI-8226 leukemia = tested on: RPMI-8226 leukemia
OVCAR-8 ovarian = tested on: OVCAR-8 ovarian
OVCAR-5 ovarian = tested on: OVCAR-5 ovarian
OVCAR-4 ovarian = tested on: OVCAR-4 ovarian
SK-OV-3 ovarian = tested on: SK-OV-3 ovarian
IGROV1 ovarian = tested on: IGROV1 ovarian
OVCAR-3 ovarian = tested on: OVCAR-3 ovarian
HS 578T breast = tested on: HS 578T breast
NCI/ADR-RES ovarian = tested on: NCI/ADR-RES ovarian

Measured: growth

Cn1cc(-c2nc(-c3c[nH]c4ccncc34)cs2)c2cc(Br)ccc21
inactive: SK-OV-3 ovarian 40.8%
active: SK-MEL-2 melanoma -57.7% | EKVX NSCLC -75.3% | SN12C renal -74.4% | UO-31 renal -91.2% | TK-10 renal -84% | ACHN renal -98.9% | CAKI-1 renal -77.2% | A498 renal -78% | CCRF-CEM leukemia -43.4% | MOLT-4 leukemia -66.4% | SR leukemia -23.6% | RPMI-8226 leukemia -38% | OVCAR-8 ovarian -53.2% | OVCAR-5 ovarian -94.1% | OVCAR-4 ovarian -71% | IGROV1 ovarian -82.8% | OVCAR-3 ovarian -92.5% | HS 578T breast -44% | NCI/ADR-RES ovarian -57.6%

COC(=O)C1=C(C(=O)Nc2cccnc2)C2OC1(C(Cc1ccccc1)Oc1ccccc1)C1OC21 (stereo not given)
active: UO-31 renal -99.3% | TK-10 renal -8.69% | ACHN renal -99.2% | CCRF-CEM leukemia -23% | MOLT-4 leukemia -31.5% | SR leukemia -23.7% | RPMI-8226 leukemia -11.8% | OVCAR-3 ovarian -53.5%
inactive: SK-MEL-2 melanoma 93.5% | EKVX NSCLC 101% | SN12C renal 48.5% | CAKI-1 renal 57.4% | A498 renal 121% | OVCAR-8 ovarian 86.4% | OVCAR-5 ovarian 79.7% | OVCAR-4 ovarian 75% | SK-OV-3 ovarian 98.3% | IGROV1 ovarian 77.7% | HS 578T breast 101% | NCI/ADR-RES ovarian 103%

CN(CCC#N)c1ccc(/C=C2\NC(=O)NC2=O)cc1
inactive: SK-MEL-2 melanoma 100% | EKVX NSCLC 79.3% | SN12C renal 98.6% | UO-31 renal 84.4% | TK-10 renal 93.5% | ACHN renal 97.9% | CAKI-1 renal 82.8% | A498 renal 89.3% | CCRF-CEM leukemia 107% | MOLT-4 leukemia 92% | SR leukemia 102% | RPMI-8226 leukemia 110% | OVCAR-8 ovarian 111% | OVCAR-5 ovarian 98.7% | OVCAR-4 ovarian 102% | SK-OV-3 ovarian 105% | IGROV1 ovarian 105% | OVCAR-3 ovarian 121% | HS 578T breast 88.8% | NCI/ADR-RES ovarian 93.2%

COc1cc(C2Cc3ncccc3-c3[nH]c(=O)c4cccnc4c32)cc(OC)c1OC (stereo not given)
inactive: SK-MEL-2 melanoma 19.4% | EKVX NSCLC 44.2% | SN12C renal 39.8% | UO-31 renal 38.6% | TK-10 renal 52.6% | ACHN renal 46.4% | CAKI-1 renal 31.8% | CCRF-CEM leukemia 22.1% | MOLT-4 leukemia 23.8% | SR leukemia 11.8% | RPMI-8226 leukemia 37.6% | OVCAR-8 ovarian 17.3% | OVCAR-5 ovarian 52.2% | OVCAR-4 ovarian 58% | SK-OV-3 ovarian 15.3% | IGROV1 ovarian 48.6% | HS 578T breast 41.9% | NCI/ADR-RES ovarian 31.1%
active: A498 renal -1.31% | OVCAR-3 ovarian -11.3%

Cc1ccc(-c2nc(C#N)c(S(=O)(=O)NCCO)o2)cc1
active: CCRF-CEM leukemia -17.5% | SR leukemia -7.78% | RPMI-8226 leukemia 1.81%
inactive: SK-MEL-2 melanoma 64.9% | EKVX NSCLC 104% | SN12C renal 81.2% | UO-31 renal 62.1% | TK-10 renal 65.7% | ACHN renal 67.7% | CAKI-1 renal 71% | A498 renal 108% | MOLT-4 leukemia 19.8% | OVCAR-8 ovarian 64.7% | OVCAR-5 ovarian 94.5% | OVCAR-4 ovarian 86.9% | SK-OV-3 ovarian 95.7% | IGROV1 ovarian 65.1% | OVCAR-3 ovarian 41.3% | HS 578T breast 107% | NCI/ADR-RES ovarian 81%

CN1CCN(Cc2ccc(NC(=O)c3cncc(C#Cc4cncc5ncccc45)c3)cc2C(F)(F)F)CC1
inactive: EKVX NSCLC 39.2% | SN12C renal 21.3% | TK-10 renal 22% | OVCAR-8 ovarian 28.1% | OVCAR-5 ovarian 25.2% | OVCAR-4 ovarian 17.3% | OVCAR-3 ovarian 36.3% | NCI/ADR-RES ovarian 30.9%
active: SK-MEL-2 melanoma -69.1% | UO-31 renal -10.2% | ACHN renal 8.35% | CAKI-1 renal -19.7% | A498 renal -25.5% | CCRF-CEM leukemia 3.31% | MOLT-4 leukemia 9.12% | SR leukemia -37.7% | RPMI-8226 leukemia 9.58% | SK-OV-3 ovarian -3.03% | IGROV1 ovarian 1.13% | HS 578T breast -5.88%

C(/C=C/c1ccccc1)=Nc1ccc(CCc2ccc(N=C/C=C/c3ccccc3)cc2)cc1
active: ACHN renal 6.67%
inactive: SK-MEL-2 melanoma 41.5% | EKVX NSCLC 121% | SN12C renal 92.7% | UO-31 renal 86.4% | TK-10 renal 93.8% | CAKI-1 renal 41.7% | A498 renal 109% | CCRF-CEM leukemia 95.3% | MOLT-4 leukemia 78.2% | SR leukemia 47.3% | RPMI-8226 leukemia 94.5% | OVCAR-8 ovarian 83.5% | OVCAR-5 ovarian 93.6% | OVCAR-4 ovarian 101% | SK-OV-3 ovarian 98.6% | IGROV1 ovarian 85.8% | OVCAR-3 ovarian 132% | HS 578T breast 108% | NCI/ADR-RES ovarian 80.9%

OC(c1ccccc1)(c1ccccc1)c1ccccc1-c1ccccc1
inactive: SK-MEL-2 melanoma 103% | EKVX NSCLC 115% | SN12C renal 89% | UO-31 renal 78.5% | TK-10 renal 89.8% | ACHN renal 99% | CAKI-1 renal 84.2% | A498 renal 81.5% | CCRF-CEM leukemia 92.9% | MOLT-4 leukemia 84% | SR leukemia 95.2% | RPMI-8226 leukemia 82.9% | OVCAR-8 ovarian 96.7% | OVCAR-5 ovarian 94.7% | OVCAR-4 ovarian 80.4% | SK-OV-3 ovarian 86.6% | IGROV1 ovarian 91.2% | OVCAR-3 ovarian 101% | HS 578T breast 94.2% | NCI/ADR-RES ovarian 85.5%

CC(C)CCSc1nc(Nc2ccccc2)c(C#N)c(-c2ccccc2)n1
active: ACHN renal -21.2% | A498 renal -8.82% | OVCAR-4 ovarian -7.19%
inactive: SK-MEL-2 melanoma 81.4% | EKVX NSCLC 14.7% | SN12C renal 27.1% | UO-31 renal 12.9% | TK-10 renal 24.7% | CAKI-1 renal 26.8% | CCRF-CEM leukemia 54.9% | MOLT-4 leukemia 80.7% | SR leukemia 27.2% | RPMI-8226 leukemia 73.9% | OVCAR-8 ovarian 42.7% | OVCAR-5 ovarian 64.9% | SK-OV-3 ovarian 69.1% | IGROV1 ovarian 17.3% | OVCAR-3 ovarian 57.6% | HS 578T breast 14.3% | NCI/ADR-RES ovarian 52.4%

O=C1/C(=C/c2ccc(C(F)(F)F)cc2)COc2ccc(O)c(O)c21
inactive: SK-MEL-2 melanoma 98% | EKVX NSCLC 52.3% | TK-10 renal 11.9% | A498 renal 116% | OVCAR-4 ovarian 24.8% | SK-OV-3 ovarian 81.6% | HS 578T breast 10.4%
active: SN12C renal -58.6% | UO-31 renal -98.9% | ACHN renal -57.6% | CAKI-1 renal -23.6% | CCRF-CEM leukemia -3.75% | MOLT-4 leukemia -1.49% | SR leukemia 3.77% | RPMI-8226 leukemia -13.8% | OVCAR-8 ovarian 9.3% | OVCAR-5 ovarian -34.1% | IGROV1 ovarian -49.6% | OVCAR-3 ovarian -84.6% | NCI/ADR-RES ovarian -11.6%

CC(=O)c1cc(-c2ccccc2N)n(-c2ccc3c(c2)OCO3)c1C
inactive: SK-MEL-2 melanoma 51.6% | EKVX NSCLC 50.9% | SN12C renal 29.1% | UO-31 renal 40.2% | TK-10 renal 45.6% | ACHN renal 21.2% | CAKI-1 renal 41.7% | CCRF-CEM leukemia 11.8% | MOLT-4 leukemia 16.1% | SR leukemia 14% | RPMI-8226 leukemia 19.8% | OVCAR-8 ovarian 18.7% | OVCAR-5 ovarian 30% | OVCAR-4 ovarian 48.3% | SK-OV-3 ovarian 33.7% | IGROV1 ovarian 22% | HS 578T breast 32.6% | NCI/ADR-RES ovarian 13.1%
active: A498 renal -12% | OVCAR-3 ovarian 5.55%

NC(=S)N/N=C/c1cn(-c2ccccc2)nc1-c1cc2ccccc2oc1=O
active: A498 renal -6.2%
inactive: SK-MEL-2 melanoma 39.2% | EKVX NSCLC 75.3% | SN12C renal 63.1% | UO-31 renal 50.7% | TK-10 renal 77.2% | ACHN renal 77.4% | CAKI-1 renal 44.1% | CCRF-CEM leukemia 53.7% | MOLT-4 leukemia 33.4% | SR leukemia 12.2% | RPMI-8226 leukemia 33.4% | OVCAR-8 ovarian 64.5% | OVCAR-5 ovarian 88.1% | OVCAR-4 ovarian 79.2% | SK-OV-3 ovarian 83.2% | IGROV1 ovarian 46.7% | OVCAR-3 ovarian 34.4% | HS 578T breast 64.4% | NCI/ADR-RES ovarian 48.6%

C=CCCC(=O)N1C=CC(=O)[C@H](O)[C@@H]1/C=C/c1ccccc1
inactive: SK-MEL-2 melanoma 77.7% [100 µM] | EKVX NSCLC 37.4% [100 µM] | SN12C renal 42% [100 µM] | UO-31 renal 29% [100 µM] | TK-10 renal 54.9% [100 µM] | ACHN renal 28.1% [100 µM] | CAKI-1 renal 15.7% [100 µM] | A498 renal 83.4% [100 µM] | CCRF-CEM leukemia 27.7% [100 µM] | MOLT-4 leukemia 36.5% [100 µM] | SR leukemia 43.8% [100 µM] | RPMI-8226 leukemia 54.2% [100 µM] | OVCAR-8 ovarian 37% [100 µM] | OVCAR-5 ovarian 62.2% [100 µM] | OVCAR-4 ovarian 55.4% [100 µM] | SK-OV-3 ovarian 39.2% [100 µM] | IGROV1 ovarian 51% [100 µM] | OVCAR-3 ovarian 30.3% [100 µM] | HS 578T breast 87.6% [100 µM] | NCI/ADR-RES ovarian 19.8% [100 µM]

CCOC(=O)C1CCN(c2ccc(N3C[C@@H](CNCc4ccc(C(=N)N)cc4)OC3=O)cc2)CC1
inactive: SK-MEL-2 melanoma 112% | EKVX NSCLC 99.4% | SN12C renal 97.6% | UO-31 renal 77.8% | TK-10 renal 97.5% | ACHN renal 102% | CAKI-1 renal 89.4% | A498 renal 108% | CCRF-CEM leukemia 98.5% | MOLT-4 leukemia 101% | SR leukemia 98.2% | RPMI-8226 leukemia 96.2% | OVCAR-8 ovarian 101% | OVCAR-5 ovarian 94.3% | OVCAR-4 ovarian 105% | SK-OV-3 ovarian 104% | IGROV1 ovarian 101% | OVCAR-3 ovarian 113% | HS 578T breast 102% | NCI/ADR-RES ovarian 105%

CCOc1ccc(/C=N\N=C\c2ccc(OCC)cc2)cc1
inactive: SK-MEL-2 melanoma 39.3% | EKVX NSCLC 103% | SN12C renal 80.4% | UO-31 renal 79% | TK-10 renal 86.8% | CAKI-1 renal 46.3% | A498 renal 108% | CCRF-CEM leukemia 118% | MOLT-4 leukemia 81% | SR leukemia 64.3% | RPMI-8226 leukemia 107% | OVCAR-8 ovarian 74.5% | OVCAR-5 ovarian 76.9% | OVCAR-4 ovarian 94.1% | SK-OV-3 ovarian 101% | IGROV1 ovarian 78.5% | OVCAR-3 ovarian 114% | HS 578T breast 106% | NCI/ADR-RES ovarian 78.1%
active: ACHN renal 9.41%
